AC50 and outcome data for 18 molecules are collected here from PubChem BioAssay (EPA / NIEHS).

Read-out in experiment [1]: Matrix Metallopeptidase 1 (MMP1), MMP1 (gene 4312)
Nature of the experiment: BSK_MyoF_MMP1: BioMAP Diversity Plus: MyoF Assay for Matrix Metallopeptidase 1 (MMP1) Biomarker Activity (AID 2284268). The note with it: primary human lung fibroblasts. The gist of the method:
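MMP1 measured by ELISA 24 h after dosing primary human lung fibroblasts; cytotoxicity checked in parallel cultures by sulforhodamine B total-protein staining read at 560 nm.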

Read-out in experiment [2]: TIMP metallopeptidase inhibitor 1 (TIMP1), TIMP1 (gene 7076)
Nature of the experiment: BSK_MyoF_TIMP1: BioMAP Diversity Plus: MyoF Assay for TIMP metallopeptidase inhibitor 1 (TIMP1) Biomarker Activity (AID 2284269). The settings on record: primary human lung fibroblasts. Summed up:
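ELISA read-out of TIMP-1 from primary human lung fibroblast cultures 24 h after compound dosing; gain of signal relative to DMSO vehicle baseline defines activity.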

Active and inactive are the calls of the source. Rule for the calls: active = hit-call score of the fitted dose curve at least 0.9, where 1 is the maximum; inactive = score below 0.9.

In the case of `BrC1CCC(Br)C(Br)CCC(Br)C(Br)CCC1Br` (stereo unspecified), in experiment [1], the AC50 (as a rule, the concentration giving half of the maximal activity seen) was 3.29 µM (active). The outcome in experiment [2] was inactive.
Consider `CN(CCOc1ccc(CC2SC(=O)NC2=O)cc1)c1ccccn1` (stereo unspecified), for which, in experiment [1], the AC50 was 20 µM (active). For the same molecule, the result in experiment [2] was inactive.
As for `CCCCC(CC)COCCC#N` (stereo unspecified), the result in experiment [1] and in experiment [2] was inactive.
On to `C#C[C@]1(O)CC[C@H]2[C@@H]3CCC4=Cc5oncc5C[C@]4(C)[C@H]3CC[C@@]21C`, for which the result in experiment [1] was inactive. Besides, the AC50 in experiment [2] was 35.8 µM (active).
In the case of `Nc1cc([N+](=O)[O-])ccc1Cl`, the outcome in experiment [1] and in experiment [2] was inactive.
Consider `CC(C)(COC(=O)c1ccccc1)COC(=O)c1ccccc1`, for which the outcome in experiment [1] and in experiment [2] was inactive.
Take `CC(C)Oc1ccccc1O`: the result in experiment [1] and in experiment [2] was inactive.
As to `O=[N+]([O-])c1cc(C(F)(F)F)ccc1Cl`, the outcome in experiment [1] and in experiment [2] was inactive.
For `O=C1CCCCCCCCCCCCCCO1`, the concentration at half-maximal activity (AC50) in experiment [1] is 20 µM (active). For the same molecule, the result in experiment [2] was inactive.
Regarding `N#Cc1ccc(CC(=NNC(=O)Nc2ccc(OC(F)(F)F)cc2)c2cccc(C(F)(F)F)c2)cc1`, the outcome in experiment [1] and in experiment [2] was inactive.
On to `O=C(O)c1cn(-c2ccc(F)cc2)c2cc(N3CCNCC3)c(F)cc2c1=O`, for which the outcome in experiment [1] and in experiment [2] was inactive.
Consider `CC(=O)/C=C/C1=C(C)CCCC1(C)C`, for which the outcome in experiment [1] and in experiment [2] was inactive.
Take `CC(=O)Nc1ccccc1O`: the result in experiment [1] and in experiment [2] was inactive.
Regarding `O=C=NC1CCC(CC2CCC(N=C=O)CC2)CC1` (stereo unspecified), the outcome in experiment [1] and in experiment [2] was inactive.
As to `CCCCC(CC)COC(=O)/C=C\C(=O)OCC(CC)CCCC` (stereo unspecified), the outcome in experiment [1] and in experiment [2] was inactive.
Turning to `CC(C)c1ccc(C(C)C)cc1`, the result in experiment [1] and in experiment [2] was inactive.
Take `Cc1ccc(O)c(C(C)(C)C)c1`: the result in experiment [1] was inactive. The AC50 in experiment [2] was 33.7 µM (active).
On to `c1ccc2c(c1)c1cccc3ccc4cccc2c4c31`, for which the outcome in experiment [1] and in experiment [2] was inactive.
